# Results from PubChem BioAssay AID1458 (National Center for Advancing Translational Sciences (NCATS), 2008).
# Among all 210,000 compounds or so, about 5,900 (2.8%) were called active. Entries that show only a call come without a potency. Another 5% or so got no clear call; they are omitted. Calls come from the whole dose curve; as a rule, active = well fitted activation curve with a large enough effect; inconclusive = small, poorly fitted or top-dose-only effect; inactive = no such curve, though single readings can be large or run the other way. The full list was thinned out, with actives kept by preference.
# Assay: qHTS Assay for Enhancers of SMN2 Splice Variant Expression; note: nearly all actives have a fitted effect of over 55% in size
# Details: HEK293 SMN2-luciferase splicing reporter, luminescence, 30-36 h; series mostly up to 46.1 µM
# Procedure, shortened: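 HEK293 cells carry an SMN2 […]–luciferase reporter in which exon 7 inclusion puts luciferase in frame. Cells were plated 10-12 h before compound addition, then incubated 30-36 h at 37C. ONE-Glo luminescence was read; sodium butyrate at 4.5 mM final served as control.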
# Potency is the fitted concentration of half-maximal effect.
row,SMILES,Potency
1,CCc1ccccc1NS(=O)(=O)c1ccc2nc(-c3ccccc3)[nH]c2c1,inactive
2,CC(=O)Nc1ccc(NC(=O)C(C)OC(=O)c2ccccc2C(=O)c2ccc(Cl)c([N+](=O)[O-])c2)cc1 (stereo not drawn),25.1 µM (active)
3,CCOc1cc(/C=C(\C#N)C(=O)Nc2ccccc2C)ccc1OCc1cc(=O)n2nc(CC)sc2n1,inactive
4,COc1ccc(-c2noc(CSc3nnc(-c4ccccc4)n3-c3ccc(F)cc3)n2)c(OC)c1,inactive
5,CCc1ccc(S(=O)(=O)c2nnn3c2nc(NCc2ccccc2OC)c2cc(Cl)ccc23)cc1,inactive
6,CC(=O)c1sc(N/N=C\c2ccc(C)cc2)nc1C,10 µM (active)
7,Cc1ccc(N/N=C2\COC(C)(C)CC2=O)cc1,11.2 µM (active)
8,O=C(CSc1nnc(-c2ccco2)n1Cc1ccccc1)NC(=O)NCc1ccco1,inactive
9,CCc1nn(CCCC(=O)NC(C)c2ccccc2)c(=O)c2cc3occc3n12 (stereo not drawn),inactive
10,CCOc1cc(C2c3c(-c4ccc(Br)cc4)n[nH]c3C(=O)N2c2ccc(Cl)cc2)ccc1O (stereo not drawn),inactive
11,Cc1nn2cc(-c3ccc(Cl)cc3)cnc2c1Br,3.55 µM (active)
12,Cc1cccc(NC(=O)CSc2nc3c(oc4ccccc43)c(=O)n2-c2ccc(F)cc2)c1,inactive
13,Cc1ccc(-c2cc(N)n(Cc3cccc(Cl)c3)n2)cc1,inactive
14,COc1ccc(C(=O)n2nc(-c3ccc(Cl)cc3)nc2N)cc1OC,25.1 µM (active)
15,O=C1OC(C(=O)Nc2cccc(Br)c2)Cc2ccccc21 (stereo not drawn),inactive
16,CCCC(=O)Nc1ccc(NC(=O)c2sc3ccccc3c2Cl)cc1,inactive
17,CCN(CC)C(=O)c1ccc(O)c(OC)c1,inactive
18,O=C(CSc1ccccc1)Nc1ccc(NC(=O)c2ccco2)cc1,inactive
19,COc1cccc(-c2nnc(SCC(=O)N3CCC(C)CC3)o2)c1,inactive
20,Cc1ccc(NC(=S)NCc2ccccc2Cl)c(C)c1,inactive
21,Brc1ccc2c(c1)NC(c1cccnc1)=NC(c1ccccc1)=N2,inactive
22,Cc1ccc2oc(=O)c3cnn(CC(=O)NCc4ccccc4Cl)c3c2c1,inactive
23,COc1ccc(OCCCC(=O)NCCc2ccccc2)cc1,inactive
24,NCCC(=O)c1ccccc1N,inactive
25,COCCCNC(=O)c1c(NC(=O)c2cc(=O)c3cc(C)c(C)cc3o2)sc2c1CCCC2,inactive
26,COc1ccc(-c2nc3nc(C)cc(C)n3c2Nc2c(C)cccc2C)cc1,inactive
27,CCOC(=O)CSc1nnc(-c2ccncc2)o1,inactive
28,CCS(=O)(=O)c1nc(S(=O)(=O)c2ccc(C)cc2)c(NCc2ccc(Cl)cc2)s1,inactive
